Data as given in the supplement of paper PMC11732987, “Enantioselective OTUD7B fragment discovery through chemoproteomics screening and high-throughput optimisation” (Communications Chemistry, 2025).

Key:
Test in all cases: log2 ratio of Biotin-Ahx-Ub-VS probe labelling (fragment/DMSO); higher = less target engagement (more negative = stronger competition), active = hit call of the paper (q ≤ 0.05, log2 ratio ≤ -1)
Conditions in all cases: compound concentration: 200 uM; treatment time: 3 h
USP34 = USP34 (UniProt Q70CQ2)
Method in brief: (§1)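 Labelled DUBs from HEK293T lysate were NeutrAvidin-enriched, digested with LysC and trypsin, and run by diaPASEF LC-MS/MS. Before that, each 495 µg sample in Tris/CHAPS/IGEPAL buffer with protease inhibitors was treated in triplicate with fragment at 200 µM or vehicle for 3 h, then with Biotin-Ahx-Ub-VS at 0.5 µM final for 1 h. Values are average log2 ratios of fragment over vehicle by unpaired t-test, based on global-median-normalised Spectronaut label-free quantities from proteins with ≥2 unique peptides.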

USP36 = biological target: T1, USP36 (UniProt Q9P275)
T1 sequence (whole entry): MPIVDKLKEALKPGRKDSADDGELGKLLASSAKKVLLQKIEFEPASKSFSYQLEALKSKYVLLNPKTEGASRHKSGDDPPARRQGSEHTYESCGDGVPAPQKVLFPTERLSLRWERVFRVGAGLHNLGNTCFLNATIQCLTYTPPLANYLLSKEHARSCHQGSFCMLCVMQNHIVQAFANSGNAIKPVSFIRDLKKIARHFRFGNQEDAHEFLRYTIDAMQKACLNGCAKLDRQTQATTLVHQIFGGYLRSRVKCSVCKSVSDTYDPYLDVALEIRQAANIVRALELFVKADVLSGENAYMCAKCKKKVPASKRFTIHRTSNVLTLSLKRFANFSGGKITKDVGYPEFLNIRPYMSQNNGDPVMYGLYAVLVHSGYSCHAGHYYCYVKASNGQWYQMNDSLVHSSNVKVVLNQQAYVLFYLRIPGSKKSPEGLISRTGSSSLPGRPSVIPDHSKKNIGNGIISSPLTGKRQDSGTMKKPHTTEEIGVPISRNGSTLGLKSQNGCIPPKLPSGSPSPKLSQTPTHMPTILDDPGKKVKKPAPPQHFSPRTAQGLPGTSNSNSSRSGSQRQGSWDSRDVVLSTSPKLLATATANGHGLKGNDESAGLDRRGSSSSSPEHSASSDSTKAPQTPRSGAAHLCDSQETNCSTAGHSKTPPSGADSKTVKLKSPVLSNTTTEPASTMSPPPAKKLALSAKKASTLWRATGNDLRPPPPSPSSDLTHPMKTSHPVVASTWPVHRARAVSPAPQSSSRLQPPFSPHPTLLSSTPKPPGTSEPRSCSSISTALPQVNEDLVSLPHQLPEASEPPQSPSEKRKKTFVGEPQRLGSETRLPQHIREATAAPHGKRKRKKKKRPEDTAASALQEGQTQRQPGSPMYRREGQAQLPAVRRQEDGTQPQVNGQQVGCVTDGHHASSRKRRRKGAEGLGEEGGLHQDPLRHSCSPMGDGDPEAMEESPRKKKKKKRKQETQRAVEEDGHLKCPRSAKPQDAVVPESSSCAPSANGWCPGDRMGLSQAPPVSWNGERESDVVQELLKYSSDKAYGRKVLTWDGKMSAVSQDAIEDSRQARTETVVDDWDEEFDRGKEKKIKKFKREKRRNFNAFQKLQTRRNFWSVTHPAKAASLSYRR
Method in brief: as §1

USP38 = biological target: T2, USP38 (UniProt Q8NB14)
T2 sequence (whole entry): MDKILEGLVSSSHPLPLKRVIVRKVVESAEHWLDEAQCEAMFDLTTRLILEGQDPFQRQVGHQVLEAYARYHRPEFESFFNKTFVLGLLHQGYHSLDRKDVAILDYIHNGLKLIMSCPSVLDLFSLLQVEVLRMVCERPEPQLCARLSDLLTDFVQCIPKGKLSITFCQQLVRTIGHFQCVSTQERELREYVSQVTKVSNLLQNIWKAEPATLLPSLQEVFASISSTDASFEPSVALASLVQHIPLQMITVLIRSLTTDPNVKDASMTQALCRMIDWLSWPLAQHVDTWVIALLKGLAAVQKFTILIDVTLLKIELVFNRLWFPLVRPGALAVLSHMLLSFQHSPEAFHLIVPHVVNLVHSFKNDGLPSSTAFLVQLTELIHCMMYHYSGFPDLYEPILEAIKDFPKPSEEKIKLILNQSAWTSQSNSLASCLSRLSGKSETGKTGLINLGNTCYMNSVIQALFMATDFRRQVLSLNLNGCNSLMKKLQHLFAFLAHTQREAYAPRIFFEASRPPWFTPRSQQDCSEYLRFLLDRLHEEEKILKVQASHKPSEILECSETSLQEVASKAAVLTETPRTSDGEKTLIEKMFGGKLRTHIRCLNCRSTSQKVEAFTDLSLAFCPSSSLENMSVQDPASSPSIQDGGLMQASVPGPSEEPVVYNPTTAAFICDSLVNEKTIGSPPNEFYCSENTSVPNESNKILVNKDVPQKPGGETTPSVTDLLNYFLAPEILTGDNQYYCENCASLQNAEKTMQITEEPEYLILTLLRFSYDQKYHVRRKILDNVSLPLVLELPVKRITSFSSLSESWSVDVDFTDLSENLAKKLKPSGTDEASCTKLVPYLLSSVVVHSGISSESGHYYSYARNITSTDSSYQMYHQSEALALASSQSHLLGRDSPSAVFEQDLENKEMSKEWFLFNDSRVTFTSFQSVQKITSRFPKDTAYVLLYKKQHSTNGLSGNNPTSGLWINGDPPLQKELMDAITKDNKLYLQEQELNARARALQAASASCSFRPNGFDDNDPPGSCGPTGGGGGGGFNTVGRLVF
Method in brief: as §1

USP39 = biological target: T3, USP39 (UniProt Q53GS9)
T3 sequence (whole entry): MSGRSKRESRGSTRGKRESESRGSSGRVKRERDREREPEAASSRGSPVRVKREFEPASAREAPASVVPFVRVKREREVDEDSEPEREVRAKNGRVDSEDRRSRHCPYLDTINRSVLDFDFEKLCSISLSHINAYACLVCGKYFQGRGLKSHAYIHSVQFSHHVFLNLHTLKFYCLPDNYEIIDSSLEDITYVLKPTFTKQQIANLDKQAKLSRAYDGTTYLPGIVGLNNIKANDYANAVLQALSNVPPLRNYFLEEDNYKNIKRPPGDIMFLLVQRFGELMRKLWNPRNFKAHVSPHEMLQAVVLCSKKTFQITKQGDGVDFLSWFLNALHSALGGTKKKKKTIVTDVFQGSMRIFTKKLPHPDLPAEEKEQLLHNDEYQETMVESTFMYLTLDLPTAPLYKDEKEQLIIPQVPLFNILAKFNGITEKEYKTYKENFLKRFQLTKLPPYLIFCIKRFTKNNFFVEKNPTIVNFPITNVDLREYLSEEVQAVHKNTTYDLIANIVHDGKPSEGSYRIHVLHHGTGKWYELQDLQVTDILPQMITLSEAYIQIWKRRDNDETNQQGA
Method in brief: as §1

USP4 = biological target: T4, USP4 (UniProt Q13107)
T4 sequence (whole entry): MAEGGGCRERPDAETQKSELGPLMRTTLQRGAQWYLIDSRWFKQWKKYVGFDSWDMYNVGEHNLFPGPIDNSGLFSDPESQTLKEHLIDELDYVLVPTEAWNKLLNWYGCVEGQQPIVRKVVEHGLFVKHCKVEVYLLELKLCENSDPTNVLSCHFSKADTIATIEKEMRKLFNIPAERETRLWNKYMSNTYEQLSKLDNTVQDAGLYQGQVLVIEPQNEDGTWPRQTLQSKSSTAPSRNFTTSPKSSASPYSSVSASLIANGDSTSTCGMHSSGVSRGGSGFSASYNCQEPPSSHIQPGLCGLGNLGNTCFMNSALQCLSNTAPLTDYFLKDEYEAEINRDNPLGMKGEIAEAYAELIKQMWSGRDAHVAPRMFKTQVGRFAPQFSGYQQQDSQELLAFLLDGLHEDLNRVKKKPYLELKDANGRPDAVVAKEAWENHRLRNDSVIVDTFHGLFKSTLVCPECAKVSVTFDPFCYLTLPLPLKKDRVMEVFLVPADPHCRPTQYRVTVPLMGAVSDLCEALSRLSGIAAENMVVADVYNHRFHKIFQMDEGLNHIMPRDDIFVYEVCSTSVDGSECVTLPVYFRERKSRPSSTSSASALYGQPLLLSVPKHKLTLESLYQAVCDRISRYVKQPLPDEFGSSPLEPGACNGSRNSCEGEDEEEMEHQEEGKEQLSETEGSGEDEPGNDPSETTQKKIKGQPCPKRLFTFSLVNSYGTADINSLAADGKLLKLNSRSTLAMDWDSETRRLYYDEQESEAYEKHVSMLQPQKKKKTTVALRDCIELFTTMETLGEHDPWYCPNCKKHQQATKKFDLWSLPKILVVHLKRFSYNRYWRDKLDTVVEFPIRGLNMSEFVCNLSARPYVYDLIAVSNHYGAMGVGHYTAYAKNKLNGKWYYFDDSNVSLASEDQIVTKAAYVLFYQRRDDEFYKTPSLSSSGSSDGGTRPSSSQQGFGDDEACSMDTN
Method in brief: as §1

Measured: log2 ratio of Biotin-Ahx-Ub-VS probe labelling

Chain of USP34 (Q70CQ2 whole entry, the tested form may be a part): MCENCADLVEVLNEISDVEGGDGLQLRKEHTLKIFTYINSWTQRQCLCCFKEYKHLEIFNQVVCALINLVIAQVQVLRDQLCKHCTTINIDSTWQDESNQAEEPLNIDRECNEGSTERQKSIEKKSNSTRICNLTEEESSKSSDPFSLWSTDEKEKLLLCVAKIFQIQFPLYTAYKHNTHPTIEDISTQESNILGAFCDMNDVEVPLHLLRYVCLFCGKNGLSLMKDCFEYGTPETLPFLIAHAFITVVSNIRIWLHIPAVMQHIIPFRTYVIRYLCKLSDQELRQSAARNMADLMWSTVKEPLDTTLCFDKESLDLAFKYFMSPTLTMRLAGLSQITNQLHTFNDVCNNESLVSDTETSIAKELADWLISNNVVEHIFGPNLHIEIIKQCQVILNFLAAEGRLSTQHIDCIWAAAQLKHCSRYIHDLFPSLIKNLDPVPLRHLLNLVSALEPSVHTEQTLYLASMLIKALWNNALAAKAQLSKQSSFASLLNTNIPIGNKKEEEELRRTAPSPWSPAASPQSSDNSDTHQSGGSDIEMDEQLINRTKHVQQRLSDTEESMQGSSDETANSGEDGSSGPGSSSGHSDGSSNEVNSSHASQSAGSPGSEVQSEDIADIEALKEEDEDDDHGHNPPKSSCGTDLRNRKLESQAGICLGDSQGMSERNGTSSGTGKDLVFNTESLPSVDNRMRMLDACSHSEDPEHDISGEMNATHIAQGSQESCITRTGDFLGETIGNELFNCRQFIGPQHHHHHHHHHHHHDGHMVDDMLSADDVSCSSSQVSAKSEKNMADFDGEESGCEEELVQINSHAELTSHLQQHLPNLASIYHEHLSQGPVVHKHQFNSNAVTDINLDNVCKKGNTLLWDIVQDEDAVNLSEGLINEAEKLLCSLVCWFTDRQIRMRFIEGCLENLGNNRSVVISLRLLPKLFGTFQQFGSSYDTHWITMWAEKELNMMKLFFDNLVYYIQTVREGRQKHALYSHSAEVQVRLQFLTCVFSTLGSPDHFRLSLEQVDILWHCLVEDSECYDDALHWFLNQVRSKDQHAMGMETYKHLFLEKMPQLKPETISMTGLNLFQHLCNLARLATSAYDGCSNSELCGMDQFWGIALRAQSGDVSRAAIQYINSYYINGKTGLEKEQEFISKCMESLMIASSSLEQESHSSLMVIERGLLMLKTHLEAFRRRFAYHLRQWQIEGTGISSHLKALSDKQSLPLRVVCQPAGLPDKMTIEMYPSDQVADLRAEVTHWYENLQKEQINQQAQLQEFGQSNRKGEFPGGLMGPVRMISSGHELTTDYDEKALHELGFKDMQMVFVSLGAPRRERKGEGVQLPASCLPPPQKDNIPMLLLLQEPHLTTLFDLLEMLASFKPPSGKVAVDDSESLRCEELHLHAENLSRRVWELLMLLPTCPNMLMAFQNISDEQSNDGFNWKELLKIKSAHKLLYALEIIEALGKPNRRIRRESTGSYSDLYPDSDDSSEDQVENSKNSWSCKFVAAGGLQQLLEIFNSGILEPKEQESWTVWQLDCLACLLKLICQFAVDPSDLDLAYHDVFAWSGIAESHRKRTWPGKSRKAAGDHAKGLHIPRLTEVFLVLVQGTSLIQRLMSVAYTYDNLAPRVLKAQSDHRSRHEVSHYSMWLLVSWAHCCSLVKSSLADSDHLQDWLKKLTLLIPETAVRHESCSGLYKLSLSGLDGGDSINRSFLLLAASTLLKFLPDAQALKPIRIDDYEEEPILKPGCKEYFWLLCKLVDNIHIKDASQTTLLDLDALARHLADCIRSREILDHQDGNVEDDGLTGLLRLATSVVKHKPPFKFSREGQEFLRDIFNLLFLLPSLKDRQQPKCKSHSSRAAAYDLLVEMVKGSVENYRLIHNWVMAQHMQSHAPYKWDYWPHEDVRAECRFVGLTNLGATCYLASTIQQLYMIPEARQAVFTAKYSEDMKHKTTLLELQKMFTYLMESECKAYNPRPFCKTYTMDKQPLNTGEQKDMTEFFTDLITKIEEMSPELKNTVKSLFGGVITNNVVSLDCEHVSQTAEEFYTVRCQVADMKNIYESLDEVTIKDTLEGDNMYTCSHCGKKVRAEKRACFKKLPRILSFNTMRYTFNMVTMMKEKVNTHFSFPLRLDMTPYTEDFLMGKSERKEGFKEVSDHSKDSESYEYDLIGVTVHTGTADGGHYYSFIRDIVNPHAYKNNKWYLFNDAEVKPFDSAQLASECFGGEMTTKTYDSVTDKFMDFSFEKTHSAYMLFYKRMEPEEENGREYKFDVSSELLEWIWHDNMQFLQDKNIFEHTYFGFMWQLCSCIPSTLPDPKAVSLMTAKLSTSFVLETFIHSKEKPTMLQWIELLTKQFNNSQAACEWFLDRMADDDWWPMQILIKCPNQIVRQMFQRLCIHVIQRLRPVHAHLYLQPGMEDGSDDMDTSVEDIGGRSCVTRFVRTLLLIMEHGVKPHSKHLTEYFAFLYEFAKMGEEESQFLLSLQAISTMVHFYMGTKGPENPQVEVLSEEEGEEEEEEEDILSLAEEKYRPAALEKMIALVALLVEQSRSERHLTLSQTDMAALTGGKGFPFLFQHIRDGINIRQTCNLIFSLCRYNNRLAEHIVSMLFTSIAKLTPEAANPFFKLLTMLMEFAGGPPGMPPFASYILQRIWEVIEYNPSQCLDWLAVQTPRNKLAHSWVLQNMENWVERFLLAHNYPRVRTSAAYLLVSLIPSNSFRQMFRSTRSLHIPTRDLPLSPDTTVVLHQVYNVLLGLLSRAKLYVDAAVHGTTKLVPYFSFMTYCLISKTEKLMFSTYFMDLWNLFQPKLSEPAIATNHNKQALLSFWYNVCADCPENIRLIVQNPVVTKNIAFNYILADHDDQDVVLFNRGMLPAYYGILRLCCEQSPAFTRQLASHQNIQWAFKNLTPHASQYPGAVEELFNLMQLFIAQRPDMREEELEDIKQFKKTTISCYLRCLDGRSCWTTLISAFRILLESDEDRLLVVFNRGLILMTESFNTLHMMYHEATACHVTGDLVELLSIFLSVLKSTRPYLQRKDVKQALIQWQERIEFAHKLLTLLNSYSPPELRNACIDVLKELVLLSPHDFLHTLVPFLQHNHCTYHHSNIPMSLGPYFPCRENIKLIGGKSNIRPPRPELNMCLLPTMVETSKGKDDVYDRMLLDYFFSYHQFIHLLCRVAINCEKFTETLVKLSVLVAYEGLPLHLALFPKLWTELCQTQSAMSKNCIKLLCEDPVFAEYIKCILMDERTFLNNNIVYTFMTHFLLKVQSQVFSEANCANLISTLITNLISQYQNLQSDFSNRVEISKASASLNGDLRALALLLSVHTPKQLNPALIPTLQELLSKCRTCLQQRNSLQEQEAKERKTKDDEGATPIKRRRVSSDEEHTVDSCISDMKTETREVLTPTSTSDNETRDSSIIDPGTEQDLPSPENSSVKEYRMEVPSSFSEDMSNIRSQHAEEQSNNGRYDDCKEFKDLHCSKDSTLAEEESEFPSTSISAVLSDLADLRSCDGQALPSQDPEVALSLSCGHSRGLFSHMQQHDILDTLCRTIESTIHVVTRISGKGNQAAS

CNC(=O)C1CCN(C(=O)CCl)CC1
inactive: USP34 -0.0658 | USP36 -0.083 | USP38 0.119 | USP39 0.229 | USP4 -0.146
